# The source made the active and inactive calls.
# How the values were obtained:
# [1] = compound effects on differentiated 3T3-L1 adipocyte viability – cell-based, 3T3-L1 adipocytes, calcein-AM fluorescence, 48 h, basal, profiling panel (AID 1163); conditions: 3T3-L1 adipocytes viability, higher = more signal
# [2] = compound effects on hepatocellular carcinoma cell viability – HepG2, calcein-AM fluorescence, 48 h, basal, profiling panel (AID 1164); conditions: higher = more signal
# [3] = compound effects on multiple myeloma cell viability – MM1S, calcein-AM fluorescence, 48 h, basal, profiling panel (AID 1165); conditions: higher = more signal
# [4] = calcein-AM signal in unstimulated myeloma cells – cell-based, calcein-AM fluorescence, 48 h, PK04 Diversity Set, profiling panel (AID 1166); conditions: RPMI8226 myeloma viability, higher = more signal;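 note: cells grown under basal conditions without added stimulus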
# [5] = JC-1 mitochondrial signal, unstimulated HepG2 cells – cell-based, JC-1 fluorescence, 24 h, 100 nL compound, profiling panel (AID 1167); conditions: HepG2 mitochondrial potential, higher = more signal
# [6] = JC-1 mitochondrial signal, unstimulated adipocytes – cell-based, JC-1 fluorescence, 3T3-L1 adipocytes, 24 h, 100 nL compound, profiling panel (AID 1168); conditions: JC-1 mitochondrial fluorescence, higher = more signal, called active from +8 up or from −8 down
# [7] = JC-1 mitochondrial signal, unstimulated myeloma cells – cell-based, JC-1 fluorescence, RPMI8226, 24 h, 100 nL compound, profiling panel (AID 1169); conditions: JC-1 mitochondrial potential fluorescence, higher = more signal
# [8] = JC-1 mitochondrial signal, unstimulated MM1S myeloma – cell-based, JC-1 fluorescence, 24 h, 100 nL compound, profiling panel (AID 1170); conditions: MM1S mitochondrial potential, higher = more signal
# [9] = resazurin metabolic signal in A549 cells – cell-based, resazurin fluorescence, 24 h, PK04 Diversity Set, profiling panel (AID 1171); conditions: A549 viability, higher = more signal, called active from +8 up or from −8 down
# [10] = resazurin metabolic signal in HepG2 cells – cell-based, resazurin fluorescence, 24 h, PK04 Diversity Set, profiling panel (AID 1172); conditions: HepG2 viability, higher = more signal
# [11] = budding yeast growth changes without added modifier – OD600, strain BY4716, 24 h, basal condition, primary screen (AID 1173); conditions: S. cerevisiae BY4716 growth, OD600, 24 h; higher = more signal, called active from +8 up or from −8 down
# [12] = viability profiling in MM1S myeloma cells – cell-based, resazurin fluorescence, basal, 24 h, PK04 Diversity Set, profiling panel (AID 1174); conditions: higher = more signal, called active from +8 up or from −8 down
# [13] = target: Dihydroorotate dehydrogenase (quinone), mitochondrial (Plasmodium falciparum (isolate 3D7)) (UniProt Q08210); experiment: inhibition of P. falciparum DHODH – biochemical, C-terminal His tag, absorbance 600 nm, primary screen (AID 1175); conditions: PfDHODH enzyme, DCIP absorbance 600 nm; higher = more signal, called active from +8 up or from −8 down;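 note: recombinant parasite enzyme with a five histidine tag at its C terminus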
# [14] = growth modulation of vineyard yeast isolate – strain RM11-1a, OD600, basal, 24 h, primary screen (AID 1177);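 note: cultures grown under basal conditions with no added stressor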; conditions: S. cerevisiae RM11-1a growth, OD600, 24 h; higher = more signal, called active from +8 up or from −8 down
# [15] = growth of efflux-deficient E. coli DRC39 – strain DRC39, OD650, 24 h, E. coli filamentation inducers, primary screen (AID 1178);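 note: growth measured as culture turbidity by optical density at 650 nm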; conditions: E. coli DRC39 acrAB, higher = more signal, called active from +8 up or from −8 down
# [16] = growth of efflux-deficient E. coli DRC39 – strain DRC39, OD650, 48 h, E. coli filamentation inducers, primary screen (AID 1179);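 note: screen aims at cell division blockers that make cells filament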; conditions: E. coli DRC39 delta-acrAB growth, higher = more signal, called active from +8 up or from −8 down
# [17] = viability profiling in RPMI8226 myeloma cells – cell-based, resazurin fluorescence, basal, 24 h, PK04 Diversity Set, profiling panel (AID 1180); conditions: higher = more signal;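 note: RPMI8826 multiple myeloma cell line at 5000 cells per well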
# [18] = target: E3 ubiquitin-protein ligase XIAP (Homo sapiens) (UniProt P98170); experiment: small molecules binding XIAP protein – biophysical, small-molecule microarray, fluorescence 635 nm, primary screen (AID 1181); conditions: higher = more signal;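 note: score merges 667 nm emission and signal to noise over triplicate slides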
# [19] = tested on: XIP peptide (Xip251-270) binding; experiment: XIP fragment 251-270 binding compounds – biochemical, small-molecule microarray, fluorescence 635/667 nm, 0.1 µg/mL protein, primary screen (AID 1182); conditions: fluorescent protein binding, 635 nm, higher = more signal, called active from +8 up or from −8 down
# XIP peptide (Xip251-270) = experiment: compounds binding XIP fragment 251-270 – biochemical, small-molecule microarray, fluorescence 635/667 nm, 0.5 µg/mL protein, primary screen (AID 1183); conditions: fluorescence 635 nm, higher = more signal
# E3 ubiquitin-protein ligase XIAP (Homo sapiens), sequence (P98170 whole entry, looked up, the tested form may be a part): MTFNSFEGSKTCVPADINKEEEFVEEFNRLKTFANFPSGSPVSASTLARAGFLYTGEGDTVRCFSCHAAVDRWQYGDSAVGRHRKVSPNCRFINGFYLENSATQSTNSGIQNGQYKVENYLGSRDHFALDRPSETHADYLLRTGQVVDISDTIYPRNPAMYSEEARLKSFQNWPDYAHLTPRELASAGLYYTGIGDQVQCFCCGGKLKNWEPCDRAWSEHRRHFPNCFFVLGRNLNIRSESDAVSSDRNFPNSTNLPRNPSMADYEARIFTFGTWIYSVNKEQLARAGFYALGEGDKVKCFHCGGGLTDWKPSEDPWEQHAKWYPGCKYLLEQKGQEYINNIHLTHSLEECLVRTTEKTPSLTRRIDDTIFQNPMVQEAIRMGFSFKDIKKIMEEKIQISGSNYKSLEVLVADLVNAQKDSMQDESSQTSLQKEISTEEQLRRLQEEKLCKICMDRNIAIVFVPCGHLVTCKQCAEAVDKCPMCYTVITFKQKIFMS
# Dihydroorotate dehydrogenase (quinone), mitochondrial (Plasmodium falciparum (isolate 3D7)), sequence (Q08210 whole entry, looked up): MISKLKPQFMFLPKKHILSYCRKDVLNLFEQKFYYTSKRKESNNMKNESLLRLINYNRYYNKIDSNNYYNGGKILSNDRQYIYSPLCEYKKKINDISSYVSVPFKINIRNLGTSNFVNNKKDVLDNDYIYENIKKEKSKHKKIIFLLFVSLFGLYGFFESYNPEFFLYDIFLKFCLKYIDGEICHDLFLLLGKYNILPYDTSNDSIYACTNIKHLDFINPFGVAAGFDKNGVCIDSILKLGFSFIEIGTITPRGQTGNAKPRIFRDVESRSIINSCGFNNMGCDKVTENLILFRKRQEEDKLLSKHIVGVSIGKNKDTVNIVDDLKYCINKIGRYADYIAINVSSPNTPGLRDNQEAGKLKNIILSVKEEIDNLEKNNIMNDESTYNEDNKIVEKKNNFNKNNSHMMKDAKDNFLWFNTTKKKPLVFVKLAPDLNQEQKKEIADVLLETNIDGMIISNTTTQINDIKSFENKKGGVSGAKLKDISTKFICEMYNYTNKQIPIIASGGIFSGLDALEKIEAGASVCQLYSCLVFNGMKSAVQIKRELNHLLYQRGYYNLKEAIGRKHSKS
SMILES,z-score [1],z-score [2],z-score [3],z-score [4],z-score [5],z-score [6],z-score [7],z-score [8],z-score [9],z-score [10],z-score [11],z-score [12],composite z-score [13],z-score [14],z-score [15],z-score [16],z-score [17],composite z-score [18],composite z-score [19],composite z-score (XIP peptide (Xip251-270))
COC(=O)C(CC#Cc1ccc2c(c1)[C@]1(C(=O)N2)[C@H](C(N)=O)[C@H]2C(=O)O[C@H](c3ccccc3)[C@H](c3ccccc3)N2[C@@H]1c1ccc(O)cc1)C(=O)OC,0.915,0.72,0.555,-1.42,-2.22,-0.2 (inactive),-1.17,1.25,1.16 (inactive),0.259,-1.26 (inactive),1.52 (inactive),-0.0538 (inactive),0.208 (inactive),0.105 (inactive),0.572 (inactive),1.27,0.0239,1.07 (inactive),-1.13
CC(C)C(CO)N1C(=O)[C@@H]2C3C(=O)OCCC/C=C\[C@H]3OC23C=CCN(C(C)C)C(=O)[C@@H]13 (stereo not given in full),0.492,-0.345,0.239,-0.0156,0.271,-0.0599 (inactive),-0.524,1.05,0.735 (inactive),0.997,-0.953 (inactive),0.814 (inactive),-0.848 (inactive),-1.36 (inactive),1.66 (inactive),1.26 (inactive),1.53,-0.269,0.528 (inactive),-0.501
COC(=O)C1=CC(c2ccc(CO)cc2)=CC(C2CC2)N(C)C=C1C(=O)OC (stereo not given),1.31,0.295,1.07,-0.503,1.47,0.935 (inactive),0.515,1.12,0.419 (inactive),0.578,-2.82 (inactive),0.833 (inactive),-0.782 (inactive),-3.29 (inactive),0.983 (inactive),1.28 (inactive),0.842,-0.0388,1.8 (inactive),-0.407
O=C1O[C@@H](c2ccccc2)[C@@H](c2ccccc2)N2[C@@H](c3ccc(OCCO)cc3)[C@]3(C(=O)Nc4ccc(C#CC5(O)CCCCCC5)cc43)[C@@H](C(=O)NC[C@H](O)c3ccccc3)[C@H]12,1.71,0.394,-0.987,0.208,-1.7,0.548 (inactive),-0.535,-0.197,0.883 (inactive),0.18,0.842 (inactive),0.786 (inactive),0.935 (inactive),2.1 (inactive),1.06 (inactive),1.12 (inactive),0.966,-0.304,0.673 (inactive),0.819
